The first test has as its system BRSK1. To be noted: concentration: 1 μM, replicates: in singlicate; n = 1.
For `Oc1ccc2ncnc(Nc3ccc(OCc4ccccc4)cc3)c2c1` [GI262866], the “%Inh” value stood at 2%.

With `FC(F)(F)c1ccc(-c2cc(-c3c[nH]nc3-c3ccccn3)ccn2)cc1` [GW599550], the “%Inh” value is given as 0%.

As for `CCc1nc(-c2cccc(C)c2)c(-c2ccnc(NC(=O)c3ccccc3)c2)s1`, the “%Inh” value is recorded as 0%.

With `CN1c2ccc(-c3ccc(C(=O)NCCO)cc3)cc2-c2[nH]ncc2S1(=O)=O`, the “%Inh” value turned out to be 0%.

In the case of `O=C(c1ccc(-c2cc(-c3c[nH]nc3-c3ccccn3)ccn2)cc1)N1CCCC1` [GW792479], the “%Inh” value amounted to 0%.

For the compound `COc1ccc(-c2oc3ncnc(N)c3c2-c2ccc(OC)cc2)cc1` [SB-589132], the “%Inh” value turned out to be 12%.

On to `CCc1nc(-c2cccc(N(C)S(=O)(=O)c3ccccc3)c2)c(-c2ccnc(Nc3ccc(N4CCN(C(C)=O)CC4)nc3)n2)s1` [GSK1645895], for which the “%Inh” value came out at 0%.

As for `Fc1cccc(COc2ccc(Nc3ncnc4cc[nH]c34)cc2Cl)c1`, the “%Inh” value is given as 2%.

As to `Cl.c1ccc(Cn2ncc3cc(Nc4ncnc5ccccc45)ccc32)cc1` [GW273749], the “%Inh” value is listed as 0%.

Turning to `COC(=O)c1cccc(NC(=O)NCCNc2ccnc(Nc3ccc(F)cc3)n2)c1` [GSK1379883], the “%Inh” value was found to be 0%.

For the compound `Cl.c1ccc(Cn2ccc3cc(Nc4ncnc5ccccc45)ccc32)cc1` [GW275568], the “%Inh” value worked out at 0%.

With `COc1ccc(Nc2nccc(N3CCC(NC(=O)c4cccc(NC(C)=O)c4)C3)n2)cc1` (stereo not drawn) [GSK1379732], the “%Inh” value was found to be 0%.

On to `Nc1nccc2scc(-c3ccc4c(c3)CCN4C(=O)Cc3cc(F)ccc3F)c12` [GSK2587663], for which the “%Inh” value was found to be 4%.

`Fc1ccc(Nc2nccc(-c3c(-c4ccc(Cl)cc4)nn4ncccc34)n2)cc1F` [GW829058]: the “%Inh” value amounted to 0%.

Turning to `CS(=O)(=O)CCNCc1ccc(-c2ccc3ncnc(Nc4ccc(OCc5ccccc5)c(Cl)c4)c3c2)o1.Cl` [GW574783], the “%Inh” value turned out to be 1%.

In the case of `Cn1ccc2ncnc(Oc3ccc(NC(=O)Nc4cccnc4)c(Cl)c3)c21`, the “%Inh” value amounted to 6%.

`COc1ccc(NC(=O)c2ccc(-c3cc(-c4nnc(C)o4)ccc3C)cc2)cc1` [GW595885]: the “%Inh” value is on record as 0%.

As for `NC(=O)c1sc(-n2cnc3ccccc32)cc1OCc1ccccc1F` [GSK1024306], the “%Inh” value worked out at 5%.

`Fc1ccc(-c2ncn(CCCNCc3ccccc3)c2-c2ccncc2)cc1`: the “%Inh” value is listed as 0%.

As to `CCC(CC)(CC)n1cnc2c(N)ncnc21` [SKF-97620], the “%Inh” value came out at 0%.

`N#Cc1ccc(Oc2ccc(Nc3ncnc4cc[nH]c34)cc2Cl)cc1`: the “%Inh” value came to 3%.

`O=C(Nc1n[nH]c2nc(-c3ccco3)c(Br)cc12)c1ccc(CN2CCCC2)cc1.O=C(O)[C@H](O)[C@@H](O)C(=O)O` [SB-742352]: the “%Inh” value was found to be 51%.

With `COc1ccc(-c2nc3n(c2-c2ccncc2)CCC3)cc1` [SKF-104493], the “%Inh” value was found to be 0%.

Take `O=C(NCCCN1CCCC1=O)c1cnc(NCc2cc(Cl)ccc2Cl)nc1NC1CCNCC1`: the “%Inh” value was determined as 6%.

For the compound `O=C(Nc1ccccc1)Nc1ccc(Oc2ccc3nccn3n2)cc1`, the “%Inh” value turned out to be 0%.

As for `CCCc1ccc(S(=O)(=O)NC2CCN(c3ccnc(Nc4ccc(OC)cc4)n3)C2)cc1` (stereo not drawn) [GSK1379737], the “%Inh” value worked out at 0%.

Turning to `COC(=O)c1c(-c2ccccc2)c2cc(Cl)ccc2c(=O)n1Cc1ccc(S(C)(=O)=O)cc1`, the “%Inh” value was determined as 0%.

For `CC(C)N1CCC(n2cnc(-c3ccc(F)cc3)c2-c2ccnc(N)n2)CC1` [SB-223132], the “%Inh” value came out at 0%.

`Nc1n[nH]c2nnc(-c3ccccc3)cc12` [SB-517389]: the “%Inh” value was determined as 0%.

Turning to `C[C@H]1CC[C@@H](C(=O)Nc2ccccc2)CN1c1cc(-c2ccc3c(N)n[nH]c3c2)nc(N)n1` [GSK2283293], the “%Inh” value is recorded as 0%.

On to `CN1CCC(n2cnc(-c3ccc(F)cc3)c2-c2ccnc(NC3CCNCC3)n2)CC1` [SB-229482], for which the “%Inh” value is 0%.

For the compound `Fc1cccc(COc2ccc(Nc3ncnc4sc(-c5ccc[nH]5)cc34)cc2Cl)c1` [GW707818], the “%Inh” value was determined as 1%.

As to `O=C(Nc1ccccc1F)NC1CCN(c2ccnc(Nc3ccc(F)cc3)n2)C1` (stereo not drawn) [GSK1379722], the “%Inh” value is recorded as 17%.

Turning to `Clc1ccc(-c2cc(-c3c[nH]nc3-c3ccccn3)ccn2)cc1` [GW681251], the “%Inh” value is recorded as 0%.

Consider `COc1cc2ncnc(Nc3ccc(OCc4ccccc4Br)c(Cl)c3)c2cc1OC.Cl` [GI261590], for which the “%Inh” value came to 0%.

Take `Cl.Cl.c1ccc(-c2cc3ccncc3cc2OC2CCNCC2)cc1` [GSK1122999]: the “%Inh” value came out at 17%.

The subject of another test is BRSK2. To be noted: concentration: 1 μM, replicates: in singlicate; n = 1.
For the compound `Oc1ccc2ncnc(Nc3ccc(OCc4ccccc4)cc3)c2c1` [GI262866], the “%Inh” value came out at 0%.

Regarding `FC(F)(F)c1ccc(-c2cc(-c3c[nH]nc3-c3ccccn3)ccn2)cc1` [GW599550], the “%Inh” value worked out at 0%.

`CCc1nc(-c2cccc(C)c2)c(-c2ccnc(NC(=O)c3ccccc3)c2)s1`: the “%Inh” value is 17%.

Take `CN1c2ccc(-c3ccc(C(=O)NCCO)cc3)cc2-c2[nH]ncc2S1(=O)=O`: the “%Inh” value was 15%.

Take `O=C(c1ccc(-c2cc(-c3c[nH]nc3-c3ccccn3)ccn2)cc1)N1CCCC1` [GW792479]: the “%Inh” value is reported as 2%.

Regarding `COc1ccc(-c2oc3ncnc(N)c3c2-c2ccc(OC)cc2)cc1` [SB-589132], the “%Inh” value was found to be 0%.

Take `CCc1nc(-c2cccc(N(C)S(=O)(=O)c3ccccc3)c2)c(-c2ccnc(Nc3ccc(N4CCN(C(C)=O)CC4)nc3)n2)s1` [GSK1645895]: the “%Inh” value was found to be 0%.

On to `Fc1cccc(COc2ccc(Nc3ncnc4cc[nH]c34)cc2Cl)c1`, for which the “%Inh” value worked out at 0%.

Turning to `Cl.c1ccc(Cn2ncc3cc(Nc4ncnc5ccccc45)ccc32)cc1` [GW273749], the “%Inh” value was 0%.

For the compound `COC(=O)c1cccc(NC(=O)NCCNc2ccnc(Nc3ccc(F)cc3)n2)c1` [GSK1379883], the “%Inh” value is reported as 0%.

On to `Cl.c1ccc(Cn2ccc3cc(Nc4ncnc5ccccc45)ccc32)cc1` [GW275568], for which the “%Inh” value was 20%.

Take `COc1ccc(Nc2nccc(N3CCC(NC(=O)c4cccc(NC(C)=O)c4)C3)n2)cc1` (stereo not drawn) [GSK1379732]: the “%Inh” value amounted to 0%.

Consider `Nc1nccc2scc(-c3ccc4c(c3)CCN4C(=O)Cc3cc(F)ccc3F)c12` [GSK2587663], for which the “%Inh” value turned out to be 0%.

With `Fc1ccc(Nc2nccc(-c3c(-c4ccc(Cl)cc4)nn4ncccc34)n2)cc1F` [GW829058], the “%Inh” value is 4%.

Take `CS(=O)(=O)CCNCc1ccc(-c2ccc3ncnc(Nc4ccc(OCc5ccccc5)c(Cl)c4)c3c2)o1.Cl` [GW574783]: the “%Inh” value turned out to be 0%.

As to `Cn1ccc2ncnc(Oc3ccc(NC(=O)Nc4cccnc4)c(Cl)c3)c21`, the “%Inh” value is listed as 0%.

As for `COc1ccc(NC(=O)c2ccc(-c3cc(-c4nnc(C)o4)ccc3C)cc2)cc1` [GW595885], the “%Inh” value was determined as 0%.

Turning to `NC(=O)c1sc(-n2cnc3ccccc32)cc1OCc1ccccc1F` [GSK1024306], the “%Inh” value is on record as 0%.

With `Fc1ccc(-c2ncn(CCCNCc3ccccc3)c2-c2ccncc2)cc1`, the “%Inh” value came to 0%.

In the case of `CCC(CC)(CC)n1cnc2c(N)ncnc21` [SKF-97620], the “%Inh” value is 15%.

Turning to `N#Cc1ccc(Oc2ccc(Nc3ncnc4cc[nH]c34)cc2Cl)cc1`, the “%Inh” value is given as 0%.

For the compound `O=C(Nc1n[nH]c2nc(-c3ccco3)c(Br)cc12)c1ccc(CN2CCCC2)cc1.O=C(O)[C@H](O)[C@@H](O)C(=O)O` [SB-742352], the “%Inh” value stood at 24%.

As for `COc1ccc(-c2nc3n(c2-c2ccncc2)CCC3)cc1` [SKF-104493], the “%Inh” value was found to be 0%.

Consider `O=C(NCCCN1CCCC1=O)c1cnc(NCc2cc(Cl)ccc2Cl)nc1NC1CCNCC1`, for which the “%Inh” value is 0%.

In the case of `O=C(Nc1ccccc1)Nc1ccc(Oc2ccc3nccn3n2)cc1`, the “%Inh” value stood at 0%.

In the case of `CCCc1ccc(S(=O)(=O)NC2CCN(c3ccnc(Nc4ccc(OC)cc4)n3)C2)cc1` (stereo not drawn) [GSK1379737], the “%Inh” value amounted to 0%.

For the compound `COC(=O)c1c(-c2ccccc2)c2cc(Cl)ccc2c(=O)n1Cc1ccc(S(C)(=O)=O)cc1`, the “%Inh” value amounted to 0%.

Take `CC(C)N1CCC(n2cnc(-c3ccc(F)cc3)c2-c2ccnc(N)n2)CC1` [SB-223132]: the “%Inh” value was 0%.

As for `Nc1n[nH]c2nnc(-c3ccccc3)cc12` [SB-517389], the “%Inh” value is given as 0%.

`C[C@H]1CC[C@@H](C(=O)Nc2ccccc2)CN1c1cc(-c2ccc3c(N)n[nH]c3c2)nc(N)n1` [GSK2283293]: the “%Inh” value was determined as 0%.

Consider `CN1CCC(n2cnc(-c3ccc(F)cc3)c2-c2ccnc(NC3CCNCC3)n2)CC1` [SB-229482], for which the “%Inh” value was determined as 0%.

`Fc1cccc(COc2ccc(Nc3ncnc4sc(-c5ccc[nH]5)cc34)cc2Cl)c1` [GW707818]: the “%Inh” value came out at 16%.

As to `O=C(Nc1ccccc1F)NC1CCN(c2ccnc(Nc3ccc(F)cc3)n2)C1` (stereo not drawn) [GSK1379722], the “%Inh” value is given as 0%.

Regarding `Clc1ccc(-c2cc(-c3c[nH]nc3-c3ccccn3)ccn2)cc1` [GW681251], the “%Inh” value stood at 0%.

For `COc1cc2ncnc(Nc3ccc(OCc4ccccc4Br)c(Cl)c3)c2cc1OC.Cl` [GI261590], the “%Inh” value is on record as 37%.

Turning to `Cl.Cl.c1ccc(-c2cc3ccncc3cc2OC2CCNCC2)cc1` [GSK1122999], the “%Inh” value was found to be 6%.

The values above are taken from paper PMC5540273 (PLoS ONE, 2017).
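Also: KINOMEscan kinase panel screen.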
